# Like-named read-outs stand apart in the source and are kept apart here.
# Legend:
# Design in all cases: species or system human, MV4-11 + K-562 + COLO205 + SK-N-BE2 + OVCAR-8
# [1] = test system: AURKB; conditions: read-out: apparent Kd, n = 1
# [2] = test system: CDC42BPB; conditions: read-out: apparent Kd; compound concentrations:100 nM and 1000 nM (sheet 'Samples'); n = 1
# [3] = test system: CDC42BPG; conditions: read-out: apparent Kd, n = 1
# [4] = test system: PKN1; conditions: read-out: apparent Kd; compound concentrations:100 nM and 1000 nM (sheet 'Samples'); n = 1
# [5] = test system: PRKACA; conditions: read-out: apparent Kd; compound concentrations:100 nM and 1000 nM (sheet 'Samples'); n = 1
# [6] = test system: PRKACB; conditions: read-out: apparent Kd; compound concentrations:100 nM and 1000 nM (sheet 'Samples'); n = 1
# [7] = test system: PRKG1; conditions: read-out: apparent Kd; compound concentrations:100 nM and 1000 nM (sheet 'Samples'); n = 1
# [8] = test system: PRKX; conditions: read-out: apparent Kd; compound concentrations:100 nM and 1000 nM (sheet 'Samples'); n = 1
# [9] = test system: ROCK1; conditions: read-out: apparent Kd; compound concentrations:100 nM and 1000 nM (sheet 'Samples'); n = 1
# [10] = test system: ROCK2; conditions: read-out: apparent Kd; compound concentrations:100 nM and 1000 nM (sheet 'Samples'); n = 1
# [11] = test system: STK26; conditions: read-out: apparent Kd; compound concentrations:100 nM and 1000 nM (sheet 'Samples'); n = 1
# [12] = test system: EIF2AK1; conditions: read-out: apparent Kd; compound concentrations: 100 nM and 1000 nM (sheet 'Samples'), CATDS: 0.50638977254874895; n = 1
# [13] = test system: CAMK2B; conditions: read-out: apparent Kd; compound concentrations: 100 nM and 1000 nM (sheet 'Samples'), CATDS: 1; n = 1
# [14] = test system: BMP2K; conditions: read-out: apparent Kd; compound concentrations: 100 nM and 1000 nM (sheet 'Samples'), CATDS: 0.35520277596049099; n = 1
# [15] = test system: MYLK3; conditions: read-out: apparent Kd; compound concentrations: 100 nM and 1000 nM (sheet 'Samples'), CATDS: 0.39880703654606497; n = 1
# [16] = test system: TNIK; conditions: read-out: apparent Kd; compound concentrations: 100 nM and 1000 nM (sheet 'Samples'), CATDS: 0.27194394843596698; n = 1
# [17] = test system: CDC42; conditions: read-out: apparent Kd; compound concentrations: 100 nM and 1000 nM (sheet 'Samples'), CATDS: 0.48931368679936299; n = 1
# [18] = test system: CDKL5; conditions: read-out: apparent Kd; compound concentrations: 100 nM and 1000 nM (sheet 'Samples'), CATDS: 0.51116349982272002; n = 1
# [19] = test system: DDR1; conditions: read-out: apparent Kd; compound concentrations: 100 nM and 1000 nM (sheet 'Samples'), CATDS: 0.140210166469808; n = 1
# [20] = test system: T1, DJA1; conditions: read-out: apparent Kd; compound concentrations: 100 nM and 1000 nM (sheet 'Samples'), CATDS: 0.100265839502576; n = 1
# T1 construct: gene DNAJA1
# [21] = test system: FLT3; conditions: read-out: apparent Kd; compound concentrations: 100 nM and 1000 nM (sheet 'Samples'), CATDS: 0.118432535218852; n = 1
# [22] = test system: PIK3C3; conditions: read-out: apparent Kd; compound concentrations: 100 nM and 1000 nM (sheet 'Samples'), CATDS: 0.105221440009215; n = 1
# [23] = test system: PIK3CA; conditions: read-out: apparent Kd; compound concentrations: 100 nM and 1000 nM (sheet 'Samples'), CATDS: 0.28704207187710601; n = 1
# [24] = test system: PIK3CG; conditions: read-out: apparent Kd; compound concentrations: 100 nM and 1000 nM (sheet 'Samples'), CATDS: 0.108238843984754; n = 1
# [25] = test system: RET; conditions: read-out: apparent Kd; compound concentrations: 100 nM and 1000 nM (sheet 'Samples'), CATDS: 0.12612517113031699; n = 1
# [26] = compound concentrations:100 nM and 1000 nM (sheet 'Samples')
compound,measurement,setting,value
CC(C)NCC(Cc1ccccc1)NC(=O)c1cc(Br)c(-c2ccnc3[nH]ccc23)s1.CC(C)NCC(Cc1ccccc1)NC(=O)c1cc(Br)c(-c2ccnc3[nH]ccc23)s1.Cl.Cl (stereo not drawn) [GSK1383281A],potency estimated from few doses,[1]; [26],0.95 µM
same,potency estimated from few doses,[2],1.32 µM
same,potency estimated from few doses,[3]; [26],1.36 µM
same,potency estimated from few doses,[4],0.84 µM
same,potency estimated from few doses,[5],0.0702 µM
same,potency estimated from few doses,[6],0.102 µM
same,potency estimated from few doses,[7],0.0136 µM
same,potency estimated from few doses,[8],1.1 µM
same,potency estimated from few doses,[9],0.0431 µM
same,potency estimated from few doses,[10],0.048 µM
same,potency estimated from few doses,[11],1.94 µM
Cn1cc(-c2ccc3c(c2)CCN3C(=O)Cc2cc(F)cc(F)c2F)c2c(N)ncnc21 [GSK2634140A],potency estimated from few doses,"[1]; compound concentrations: 100 nM and 1000 nM (sheet 'Samples'), CATDS: 0.49376947402656801",1.3 µM
same,potency estimated from few doses,[12],1.24 µM
Cc1ccc2c(-c3ccnc(Nc4ccc5c(c4)OCCO5)n3)c(-c3ccc(C(F)(F)F)cc3)nn2n1 [GW832467X],potency estimated from few doses,[13],0.475 µM
Nc1cccc(-c2ccc3c(N)n[nH]c3c2)c1 [GSK2193613A],potency estimated from few doses,[14],1.27 µM
same,potency estimated from few doses,[15],1.02 µM
same,potency estimated from few doses,[16],2.31 µM
COc1ccc(Nc2nccc(N3CCC(NC(=O)Nc4cccc(C(C)=O)c4)C3)n2)cc1 (stereo not drawn) [GSK1379731A],potency estimated from few doses,[17],1.58 µM
same,potency estimated from few doses,[18],1.45 µM
CN1CCN(CCCNc2nc3ccc(Oc4ccc(NC(=O)Nc5cc(C(F)(F)F)ccc5F)cc4)cc3[nH]2)CC1.Cl [GW700494A],potency estimated from few doses,"[3]; compound concentrations: 100 nM and 1000 nM (sheet 'Samples'), CATDS: 0.120544348793502",1.13 µM
same,potency estimated from few doses,[19],0.826 µM
same,potency estimated from few doses,[20],1.78 µM
same,potency estimated from few doses,[21],1.17 µM
same,potency estimated from few doses,[22],1.56 µM
same,potency estimated from few doses,[23],0.263 µM
same,potency estimated from few doses,[24],1.45 µM
same,potency estimated from few doses,[25],1.02 µM
